# Reference: ChEMBL document CHEMBL1201862, “PubChem BioAssay data set” (2004)
# Potency and affinity values are given separately.
# Target: T1, fMet-Leu-Phe receptor (Homo sapiens) (UniProt P21462)
# T1 sequence (whole entry): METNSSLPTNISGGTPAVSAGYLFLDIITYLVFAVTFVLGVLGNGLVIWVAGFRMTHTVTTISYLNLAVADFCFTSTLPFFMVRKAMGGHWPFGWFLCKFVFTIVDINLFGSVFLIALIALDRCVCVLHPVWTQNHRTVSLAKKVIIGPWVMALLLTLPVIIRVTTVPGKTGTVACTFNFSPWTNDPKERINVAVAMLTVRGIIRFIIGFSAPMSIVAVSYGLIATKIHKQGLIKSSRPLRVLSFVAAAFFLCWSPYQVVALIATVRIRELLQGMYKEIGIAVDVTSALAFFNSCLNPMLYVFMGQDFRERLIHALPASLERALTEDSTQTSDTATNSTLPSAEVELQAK
# Test: human FPR1 ligand displacement potency – cell-based, flow cytometry, Ki from IC50, dose response (AID 724); call rule not given here
# Assay type: functional
row,SMILES,KI MICROM
1,Cc1cccc(C)c1NC(=O)C(NC(=O)Cc1cccs1)c1ccccc1 (stereo not given),> 44.3 µM (inactive)
2,Cc1sc2c(c1C)c(=O)n(Cc1ccccc1)c(=O)n2Cc1ccccc1F,> 44.3 µM (inactive)
3,COc1ccc(-c2c(C(F)(F)F)oc3cc(OC(=O)c4cccnc4)ccc3c2=O)cc1OC,8.9 µM (active)
4,O=C(Oc1ccc2c(=O)c(-c3ccccc3Cl)c(C(F)(F)F)oc2c1)c1cccs1,1.1 µM (active)
5,COc1ccccc1-c1c(C(F)(F)F)oc2cc(OC(=O)c3ccco3)ccc2c1=O,1.1 µM (active)
6,COc1cccc(/C=C2/C(=O)NN(c3ccc(C)cc3)C2=O)c1,> 44.3 µM (inactive)
7,CCc1cc2c(=O)c(-c3nc4ccccc4n3C)c(C)oc2cc1OC(C)=O,0.3 µM (active)
8,COCCN1C(=O)C(O)=C(C(=O)c2ccccc2)C1c1ccccc1OC (stereo not given),12.4 µM (inactive)
9,COc1cccc(-c2ccnc3[nH]n(-c4ccccc4)c(=O)c23)c1,> 44.3 µM (inactive)
10,COc1ccc(C2C(C(=O)N3CCCC(C)C3)c3ccccc3C(=O)N2C)cc1 (stereo not given),> 44.3 µM (inactive)
11,CC(C)C(=O)N(Cc1ccco1)S(=O)(=O)c1cccc2cccnc12,> 44.3 µM (inactive)
12,COc1ccc(-c2c(C(F)(F)F)oc3cc(OC(=O)c4ccco4)ccc3c2=O)cc1OC,3.3 µM (active)
13,COc1ccc(OC)c(CNC(=O)Cn2c(=O)sc3ccccc32)c1,> 44.3 µM (inactive)
14,Cc1cccc(C2CC(=O)NC3=C2C(=O)CC(c2cccs2)C3)c1 (stereo not given),> 44.3 µM (inactive)
15,O=C(Oc1ccc2c(=O)c(Oc3ccccc3Br)c(C(F)(F)F)oc2c1)c1cccs1,> 44.3 µM (inactive)
16,O=C1CC(c2ccccc2C(F)(F)F)C2=C(CC(c3cccs3)CC2=O)N1 (stereo not given),> 44.3 µM (inactive)
17,CCC(C)(C(=O)NC1CCCCC1)N(Cc1cccs1)C(C)=O (stereo not given),> 44.3 µM (inactive)
18,COc1ccc(-c2c(C)nn3c(=O)c4c([nH]c23)CCCC4)cc1,> 44.3 µM (inactive)
19,Cc1[nH]c2c(-c3ccc(Cl)cc3)c(C(F)(F)F)nn2c(=O)c1Cc1ccccc1,2.5 µM (active)
20,CCCC(=O)N(Cc1ccco1)S(=O)(=O)c1cccc2cccnc12,> 44.3 µM (inactive)
